# Inconclusive results are not listed. Active and inactive are the calls of the source. Rule for the calls: active = hit-call score of the fitted dose curve at least 0.9, where 1 is the maximum; inconclusive = response in the unintended direction; inactive = score below 0.9.
# System: TPO (gene 7173)
# Test: CCTE_GLTED_hTPO: CCTE's human Thyroperoxidase (hTPO) Inhibition Assay, Great Lakes Toxicology and Ecology Division (GLTED) Lab
# Method: CCTE_GLTED_hTPO is a cell-free, single-readout assay designed to test the inhibitory activity of chemicals toward human thyroperoxidase (TPO) protein. Uninhibited enzyme converts Amplex UltraRed to a fluorescent product. Measurements were taken 0.5 hour after chemical dosing in a 96-well plate. CCTE_GLTED_hTPO is the assay component measured from the CCTE_GLTED_hTPO assay. It is designed to make measurements of enzyme activity, a form of enzyme reporter, as detected with […] by Fluorescence technology.Data from the assay component CCTE_GLTED_hTPO was analyzed at the assay endpoint CCTE_GLTED_hTPO in the positive analysis fitting direction relative to DMSO as the negative control and baseline of activity. Using a type of enzyme reporter (the Amplex UltraRed assay), loss-of-signal activity can be used to understand decreased peroxidase activity in the presence of excess […]. To generalize the intended target to other relatable targets, this assay endpoint is annotated to the 'oxidoreductase' intended target family, where the subfamily is 'peroxidase'.
# […]
Compound,AC50,outcome
O=S(=O)(Cl)C(F)(F)C(F)(F)C(F)(F)C(F)(F)C(F)(F)C(F)(F)C(F)(F)C(F)(F)F,276 µM (active),–
O=C(Cl)C(F)(F)C(F)(F)C(F)(F)C(F)(F)C(F)(F)C(F)(F)F,48.3 µM (active),–
O=C(O)C(F)(OC(F)(F)C(F)(OC(F)(F)C(F)(F)C(F)(F)F)C(F)(F)F)C(F)(F)F (centres undefined),13.1 µM (active),–
O=C(O)C(F)(F)C(F)(F)C(F)(F)C(F)(F)C(F)(F)C(F)(F)C(F)(F)C(F)(F)C(F)(F)C(F)F,–,inactive
O=C(Cl)C(F)(F)C(F)(F)C(F)(F)C(=O)Cl,150 µM (active),–
CN(C(=O)C(F)(F)C(F)(F)C(F)(F)F)[Si](C)(C)C,59.5 µM (active),–
FC(F)(F)C(F)(F)C(F)(F)C(F)(F)C(F)(F)C(F)(F)C(F)(F)C(F)(F)CCS,50 µM (active),–
Cn1cc[nH]c1=S,0.127 µM (active),–
O=C(O)C(F)(F)C(F)(F)C(F)(F)C(F)(F)C(F)(F)C(F)(F)C(F)(F)C(F)(F)Cl,278 µM (active),–
O=S(=O)(OCC(F)(F)F)C(F)(F)C(F)(F)C(F)(F)C(F)(F)F,42.2 µM (active),–
O=C(O)C(F)(OC(F)(F)C(F)(OC(F)(F)C(F)(OC(F)(F)C(F)(F)C(F)(F)F)C(F)(F)F)C(F)(F)F)C(F)(F)F (centres undefined),0.0612 µM (active),–
O=C(Cl)C(F)(F)C(F)(F)C(F)(F)C(F)(F)C(F)(F)C(F)(F)C(F)(F)C(F)(F)F,–,inactive
FC(F)=C(F)C(F)(F)C(F)(F)C(F)(F)C(F)(F)C(F)(F)C(F)(F)F,30.9 µM (active),–
FC(F)(F)C(F)(F)C(F)(F)C(F)(F)C(F)(F)C(F)(F)CCS,–,inactive

# Reference: PubChem BioAssay AID2284326 (EPA ToxCast)
